hcDAF12 agonist: activates DAF-12 receptor from parasite H. contortus; HEK293 hcDAF-12 lit1-tk-luc reporter, luminescence; 0% DMSO, 100% Δ7-dafachronic acid; activation, % at 6.8 µM; 370,000 compounds, 1.4% hits; AID 652067;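 active = activation above the mean of all tested compounds plus 3 SD, cut at about 5.5% in these data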
DAX1 inh-1: NR0B1 (DAX1) inhibition | P51843 | HEK293 Gal4-DAX1 luciferase reporter, luminescence | inhibition, % at 6.75 µM | 340,000 compounds, 0.99% hits;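 active = inhibition above the mean over all tested compounds plus 3 SD, cut at about 4.2% in these data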;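 also: inhibition shows as a rise in luminescence from relieved DAX1 repression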
Target sequence (P51843 207-470 limits assumed): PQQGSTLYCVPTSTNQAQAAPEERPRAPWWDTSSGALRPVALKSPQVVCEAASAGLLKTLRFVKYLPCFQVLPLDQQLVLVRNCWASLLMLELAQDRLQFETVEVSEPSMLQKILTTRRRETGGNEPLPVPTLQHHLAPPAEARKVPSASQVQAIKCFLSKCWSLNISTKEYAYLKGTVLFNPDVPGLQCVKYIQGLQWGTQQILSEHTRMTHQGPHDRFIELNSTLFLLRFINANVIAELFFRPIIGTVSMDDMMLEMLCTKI
DAX1 inh-2: blocks DAX1 repression of SF-1 activated StAR promoter | AID 652010 | 370,000 compounds, 1.1% hits | inhibition, % at 6.8 µM | HEK293T StAR-luciferase reporter, SF-1/DAX-1 repression relief;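 active = inhibition above the mean over all tested compounds plus 3 SD, cut at about 3.6% in these data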;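 also: higher inhibition means more luminescence from relief of DAX-1 repression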
ssDAF-12 act: activators of S. stercoralis DAF-12 nuclear receptor; HEK293 ssDAF-12/GRIP1 lit1-tk-luc reporter, luminescence; % of 3 µM dafachronic acid response; activation, % at 6.8 µM; 370,000 compounds, 1% hits;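 active = activation above the mean over all tested compounds plus 3 SD, cut at about 0.9% in these data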
SMARCA2 act: increases SMARCA2 function in MMTV reporter cells. MG213 cells, MMTV-luciferase reporter, dexamethasone, overnight. activation, % at 9.1 µM. 370,000 compounds, 1% hits; in the data active = activation above about 7.8%
hgDAF-12 ag: activates the H. glycines DAF-12 receptor ligand-binding domain; AID 687014; activation, % at 6.8 µM; 370,000 compounds, 1.8% hits; HEK293 GAL4-hgDAF12 UAS-luciferase reporter, agonist luminescence; normalized to butyrate control;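 active = activation above a cutoff set at the mean of all screened compounds plus 3 SD, cut at about 10% in these data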
Numbers stand for hits; i = inactive; nt = no result shown. Compounds with a hit are over-represented: about 4.8% of the library has one in this group of screens.

SMILES | hcDAF12 agonist | DAX1 inh-1 | DAX1 inh-2 | ssDAF-12 act | SMARCA2 act | hgDAF-12 ag
CC(=O)Nc1cccc(-c2nnc(-c3ccccc3)o2)c1 | i | i | i | i | i | 12
Cc1csc(NC(=O)c2cc3c(s2)CCCCC3)n1 | i | i | i | i | i | i
COc1ccc(/C=C2/C(=O)N(c3ccccc3)N=C2C)cc1Br | 6.4 | i | i | i | i | i
Cc1ccc(S(=O)(=O)NNC(=O)C(O)(c2ccccc2)c2ccccc2)cc1 | i | i | i | i | i | i
CCC(=O)Nc1cccc(Oc2nc(C)cc(C)c2C#N)c1 | i | i | i | i | i | i
CCN(CC)CCCNC(=O)CCC(=O)Nc1ccc2nc(N3CCCCC3)cc(C)c2c1 | i | 6.7 | i | i | i | i
O=C(Nc1ccc(N2CCOCC2)cc1)c1ccncc1 | i | i | i | i | i | i
O=C(OCc1cn(Cc2cc(F)cc(F)c2)nn1)N1CCOCC1 | i | nt | i | i | i | i
CN(Cc1cnccn1)C(=O)C1CCC(=O)N(CCc2ccccc2)C1 (centres undefined) | i | i | i | i | i | i
O=[N+]([O-])c1ccc(Cl)c(C[n+]2cccc3ccccc32)c1 | i | i | i | 1.5 | i | i
COC(=O)CSc1nc2nc(-c3cccs3)cc(C(F)(F)F)c2c(=O)[nH]1 | i | i | i | i | i | i
COc1ccccc1/C=C/C1(C(=O)NC2CCCC2)CC(=O)N1c1ccccc1 (centres undefined) | i | 4.9 | i | i | i | i
Cc1cc(NC(=O)Nc2ccc(Cl)cc2)n(C)n1 | i | i | i | i | i | i
CCCC[C@@H]1CNCCN1CCc1cccc(F)c1 | i | i | i | i | i | i
Cc1ccc(-n2nnnc2SCC(=O)c2c(N)n(C3CC3)c(=O)[nH]c2=O)cc1 | i | i | i | i | i | i
Cc1ccc(NC(=O)c2ccc(Cl)c(S(=O)(=O)NCc3ccco3)c2)c(O)c1 | i | i | 3.9 | i | i | i
CC(C)(C)c1ccc(S(=O)(=O)NNC(=O)c2cc3ccccc3[nH]2)cc1 | 6.5 | i | i | i | i | i
S=C(Nc1ccc2[nH]ccc2c1)NC1CCCCC1 | i | 4.7 | i | i | i | i
COc1ccc(-n2ccnc2CN2CCN(C3CCCC3)C(CCO)C2)cc1 (centres undefined) | i | 4.7 | i | i | i | i
CNc1nc2c(N)ncnc2n1[C@H]1O[C@@H](CO)[C@H](O)[C@@H]1O | i | i | i | i | i | i
Cc1ccccc1Cn1nc(C)c(NC(=O)c2ccccc2)c1C | i | i | i | i | i | 13
Clc1ccc(/C=N/Nc2ncnc3nc[nH]c23)cc1 | i | 4.9 | i | i | i | i
O=C(CCNC(=O)Cn1ccc2ccccc2c1=O)NCCCN1CCOCC1 | i | 5.1 | i | i | i | i
CCCc1cc(=O)oc2cc(OC(C)C(=O)NCC3CCC(C(=O)O)CC3)c(Cl)cc12 (centres undefined) | i | 4.5 | i | i | i | i
O=C(C1=C[C@@H](C2CCCCC2)C[C@@H](OCCCCO)O1)N1CCOCC1 | i | i | i | i | i | i
SMILES | hcDAF12 agonist | DAX1 inh-1 | DAX1 inh-2 | ssDAF-12 act | SMARCA2 act | hgDAF-12 ag
CCN(CC)C(=O)N1CCC(NC(=O)c2ccccc2)CC1 | i | 4.7 | i | i | i | i
COc1cc(OC)nc(C(NC(=O)C2CCN(Cc3ccc(N(C)C)cc3)CC2)c2ccc(F)cc2)n1 (centres undefined) | i | nt | i | i | i | i
CN(C(=O)c1ccc(NC(=O)Cc2ccc(NC(=O)C3CCN(C(=O)C4CCC4)CC3)cc2)cc1)C1CCCC1 | i | i | i | i | i | i
CCN(CC)CCCNC(=O)C1CCN(c2ncnc3c2sc2cccc(F)c23)CC1 | i | i | i | 1.0 | i | i
CC(=O)O[C@H]1CC[C@@]2(C)[C@@H](CC[C@H]3[C@@H]4CC[C@H](C(C)O)[C@@]4(C)CC(=O)[C@@H]32)C1 (some centres undefined) | i | i | i | i | i | i
CC(=O)Nc1ccc(O)c(-c2nc3ccccc3s2)c1 | i | i | i | i | i | 14
COc1cc(/C=N/NC(N)=S)ccc1OC(=O)c1ccc(C)cc1 | i | i | i | i | i | i
Cc1ccc(S(=O)(=O)N2CCC(C(=O)NCc3ccccc3CN3CCCC3)CC2)cc1 | i | i | i | i | i | i
CCC(=O)NC(c1ccc(N(C)C)cc1)c1c(O)ccc2ccccc12 (centres undefined) | 6.3 | i | i | i | i | i
O=C(Cn1nnc(-c2ccccc2)n1)N1CCCCC1 | i | i | i | i | i | i
O=C(OCCc1ccccc1)c1cc(O)c(O)c(O)c1 | 6.2 | i | i | i | i | i
CCC1CCc2c(sc(NC(=O)c3ccoc3C)c2C(N)=O)C1 (centres undefined) | 5.9 | i | i | i | i | i
CCN1CCN(c2ccc(S(=O)(=O)N3CCOCC3)cc2NC(=O)c2ccc(C(F)(F)F)cc2)CC1 | i | 5.9 | i | i | i | i
COc1ccc2cc3c(N)nn(C(=O)c4ccc(F)cc4)c3nc2c1 | i | i | i | i | i | 12
COc1ccc(/C=N/NC(=O)c2ccccc2OC)cc1COc1ccccc1[N+](=O)[O-] | i | i | i | 1.4 | i | i
O=C(O)c1ccccc1/C=N/NC(=O)c1cc(-c2ccco2)nc2ccccc12 | i | i | i | 2.9 | i | i
CC(=O)N/C(=C\c1ccc(F)cc1)C(=O)NC(C(=O)O)C(C)C (centres undefined) | i | i | i | i | i | i
CCOC(=O)C1(C(=O)OCC)COC(=O)C2(CC)OC21 (centres undefined) | i | i | i | i | i | i
NC(=O)c1ccc(Cn2c(C(=O)c3cc(Cl)c(N)c(Cl)c3)c3ccccc3[n+]2[O-])cc1 | i | i | i | i | i | i
N/C(Cc1ccc([N+](=O)[O-])cc1)=N\OC(=O)c1ccccc1F | i | i | i | i | i | i
COc1cccc(C2Nc3ccccc3C(=O)N2Cc2ccccc2)c1 (centres undefined) | i | i | i | i | i | i
CC(=O)N(CCCN(C)C)CCC(C)CCC=C(C)C (centres undefined) | i | i | i | 1.1 | i | i
O=C(NNC(=O)c1ccncc1)Nc1ccc(N=Nc2ccccc2)cc1 | i | i | i | i | i | 10
C[C@H]1CCC(=O)N(CCSc2ccc(Br)cc2)CC1 | i | i | i | i | i | i
NCCNc1ccc2nnnn2n1 | i | i | i | i | i | i
O=C(NCC1CCCO1)c1cc2ccccc2nc1Cl (centres undefined) | i | 4.3 | i | i | i | i
Cc1cccc(NC(=O)CNC(=O)c2sc3ccccc3c2Cl)n1 | i | i | i | i | i | i
Cc1cc(C(=O)Nc2ccc(F)cc2C)n(-c2ccccc2)n1 | i | 5.0 | i | i | i | i
Cc1ccc(NC(=O)COC(=O)c2cc(C)nc3ccccc23)c([N+](=O)[O-])c1 | i | i | i | i | i | i
CONC(=O)Nc1ccccc1[N+](=O)[O-] | i | i | i | i | i | i
